Most compounds without a hit are left out; they make up all but 14% or so of the library.
Cycloheximide cs = affects cycloheximide protein synthesis inhibition readout, counter-screen; cell reporter, cycloheximide protein synthesis inhibition counterscreen; 300,000 tested, 12% active; max response, %; in the data active means max response mostly above about 13%, no sharp cut-off; inactive means mostly below about 14%; further: read at 38.3 µM for the half of the compounds with a filed dose
Shiga toxin inh = Shiga toxin inhibition | Vero cells, Shiga toxin protein synthesis inhibition reporter | 290,000 tested, 9.2% active | inhibition, % at 38.7 µM | AID 2315; in the data active means inhibition mostly above about 28%, no sharp cut-off; inactive means mostly below about 43%
NS1 inh = blocks influenza NS1 protein function; Potency, µM (series often up to 46.1 µM); AID 2326; 270,000 tested, 0.4% active; calls by dose curve; further: actives are rising curves; nearly all actives have a fitted effect of over 50% in size
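Read-out: OD600 growth recovery of NS1-expressing budding yeast. Cells grown overnight at 30C in -URA glucose medium, washed, resuspended and diluted 1:100 in 2% galactose assay medium, pH 6.0. Same strain lacking NS1 served as positive control.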
Giardia FBPA inh = inhibitors of Giardia lamblia fructose-1,6-bisphosphate aldolase | 290,000 tested, 0.71% active | A8B2U2 | purified Giardia FBPA | AID 2451 | Potency, µM (series often up to 59.6 µM), usual class: inhibitors; further: nearly all actives have a fitted effect of over 55% in size
Target sequence (A8B2U2 whole entry, looked up): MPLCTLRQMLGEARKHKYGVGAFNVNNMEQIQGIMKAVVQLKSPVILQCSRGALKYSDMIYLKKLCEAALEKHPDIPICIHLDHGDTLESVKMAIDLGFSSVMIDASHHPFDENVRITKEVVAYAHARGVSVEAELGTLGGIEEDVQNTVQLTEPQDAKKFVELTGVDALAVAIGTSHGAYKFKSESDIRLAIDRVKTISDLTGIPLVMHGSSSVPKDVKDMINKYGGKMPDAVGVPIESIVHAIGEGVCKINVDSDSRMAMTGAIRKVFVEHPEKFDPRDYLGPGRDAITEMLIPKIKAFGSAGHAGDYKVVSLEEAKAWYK
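Giardia FBPA (40 nM reagent) was preincubated 10 min at RT with compound (up to 57.5 uM final), then substrate plus GAPDH/TPI/NAD/arsenate coupling system with diaphorase/resazurin was added; resorufin fluorescence (525/598 nm) was read after 20 min.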
LmPK inhibitor = blocks Leishmania mexicana pyruvate kinase activity; Potency, µM (doses to about 57.5 µM), usual class: inhibitors; purified LmPK, Kinase-Glo ATP luminescence, 1 h; AID 1721; 290,000 tested, 0.37% active; Q27686
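qHTS format; LmPK 0.1 nM; substrates PEP 0.5 mM and ADP 0.1 mM. One-hour room-temperature incubation, then coupled luciferase luminescence; 0.5 nM enzyme wells mark activation.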
Flu NS1 inh = validation of influenza NS1 protein function inhibitors. influenza NS1 function cell assay, 15-point titration. 1,400 tested, under 10 active. activity change, negative = inhibition, % at 32.9 µM. shares compounds with NS1 inh; calls by dose curve
Flu PR8 replic = reduces influenza A/PR/8/34 replication in MDCK cells; virus titer (log TCID50), log10 TCID50 at 5 µM; AID 504647; shares compounds with NS1 inh; 95 tested, 30% active; MDCK infected influenza A/PR/8/34, virus titer TCID50; stronger effect = lower value; call rule not given here
Of the large screens only hits and unclear results are named; the others gave an inactive call (follow-up assays come after a bar, where shown). Unless noted, the call rests on the fitted dose curve; in most records, active means well fitted curve in the direction sought with a large enough effect; inconclusive means small, poorly fitted or top-dose-only effect, or another doubt; inactive means no such curve, though single readings can be large; an effect the other way counts as inactive or inconclusive.

O=[N+]([O-])c1cc(S(=O)(=O)Nc2ccccc2)ccc1N1CCN(c2ccc(O)cc2)CC1	NS1 inh 14µM, Giardia FBPA inh inconclusive | Flu NS1 inh inactive
CC1(c2ccc(OCC#N)cc2)C=C(c2ccc(OCC#N)cc2)n2nc(C(F)(F)F)nc2N1 (centres undefined)	NS1 inh 10µM | Flu NS1 inh inconclusive
Nc1cc(N)nc(SCC(=O)N2CCN(S(=O)(=O)c3ccccc3)CC2)n1	NS1 inh 11µM | Flu NS1 inh inactive
CCc1cc2c(=O)c(-c3nc4ccccc4[nH]3)coc2c(CN2CCC(C)CC2)c1O	none (no result: Cycloheximide cs, Shiga toxin inh, Giardia FBPA inh, LmPK inhibitor)
COc1cc(C(=O)OCC(=O)NC(N)=O)cc(CN2C(=O)c3ccccc3C2=O)c1OC	none
COc1cc(/C=C/C(=O)O)cc(S(=O)(=O)Nc2ccccc2Oc2ccccc2)c1OC	NS1 inh inconclusive | Flu NS1 inh inactive
O=C(CCC1CCCN(C(=O)c2ccco2)C1)NCc1ccccc1F (centres undefined)	none
COc1ccc(C(=O)Oc2ccc(C(c3c(C)[nH][nH]c3=O)c3c(C)[nH][nH]c3=O)cc2OC)cc1	none (no result: NS1 inh, Giardia FBPA inh, LmPK inhibitor)
Cc1cccn2c(=O)c3cc(C(=O)N4COCC4(C)C)sc3nc12	none (no result: NS1 inh)
COCCNC(=O)C(=O)N/N=C(\C)CC(=O)Nc1ccc2c(c1)OCO2	none (no result: NS1 inh)
O=C(Nc1nc(-c2ccco2)c(-c2ccco2)s1)C1CC(=O)N(c2ccc3c(c2)OCCO3)C1 (centres undefined)	NS1 inh 10µM, Giardia FBPA inh inconclusive | Flu NS1 inh inactive
Cc1c(Cl)cccc1NC(=O)c1cc(-c2ccc(O)cc2)on1	none (no result: Cycloheximide cs, Shiga toxin inh, Giardia FBPA inh, LmPK inhibitor)
COc1ccccc1N1CCN(C(=O)CCC(=O)Nc2nnc(C(C)C)s2)CC1	none (no result: Giardia FBPA inh)
COc1cc(NC(=O)CSc2nc3ccccc3n2-c2ccccc2)c(C)cc1[N+](=O)[O-]	NS1 inh 22µM | Flu NS1 inh inactive | Flu PR8 replic inactive
Cc1nc(Cl)c(N=Cc2cccc([N+](=O)[O-])c2)c(Cl)n1	none
O=C(NC1CCCCNC1=O)c1ccc(Cl)cc1 (centres undefined)	none
CC(C)CC(C(=O)O)N1C(=O)C2C3CC(C2C1=O)C1C(c2ccccc2)c2sc(=O)[nH]c2SC31 (centres undefined)	NS1 inh inconclusive | Flu NS1 inh inactive
O=C(NC1CC1)[C@@H]1CSC2c3ccccc3C(=O)N21 (some centres undefined)	none
O=C(/C=C/c1ccc(Cl)cc1Cl)NC(=S)Nc1ccc(CN2CCOCC2)cc1	NS1 inh inconclusive | Flu NS1 inh inactive
C=CCn1c(SCC2=C(C(=O)OCC)C(C)NC(=O)N2)nnc1C1CCCCC1 (centres undefined)	NS1 inh 11µM | Flu NS1 inh inactive | Flu PR8 replic inactive
COc1ccc(Cc2nnc(-c3ccc(F)cc3)o2)cc1OC	none
Cc1cccc(C(=O)Nc2cccc(-c3cnc4ccccc4n3)c2)c1	none
COc1cccc(NC(=O)C(Sc2nnc(Nc3ccccc3C)s2)c2ccccc2)c1 (centres undefined)	NS1 inh 5µM | Flu NS1 inh inactive
CCCC/C=C/C(NC(=O)c1cccs1)c1ccccc1 (centres undefined)	none (no result: Cycloheximide cs, Shiga toxin inh, NS1 inh, LmPK inhibitor)
CCOC(=O)c1ccc(NC(=O)CN2C(=O)CN(C(C)=O)C2=S)cc1	NS1 inh inconclusive
COc1cc(CNc2ccc3[nH]c(=O)[nH]c3c2)cc(Br)c1OCc1ccccc1F	NS1 inh 0.79µM | Flu NS1 inh inactive
Cc1ccc(C(=O)Nc2ccccc2C(=O)O)cc1S(=O)(=O)NC1CCCCC1	NS1 inh 14µM | Flu NS1 inh inactive | Flu PR8 replic inactive
CCOC(=O)CSc1nc2ccc(N3CCOCC3)cc2c(=O)n1Cc1ccccc1	Cycloheximide cs 18.2, NS1 inh 1µM, Giardia FBPA inh inconclusive | Flu NS1 inh inactive
O=C(Nc1ccc(O)c(-c2nc3ccccc3o2)c1)C1(c2ccc([N+](=O)[O-])cc2)CCCC1	NS1 inh 8.91µM | Flu NS1 inh inactive
Cc1ccc2c(c1)NCC(C(=O)NC1CCCCC1)O2 (centres undefined)	NS1 inh 7.94µM | Flu NS1 inh inactive
CCOC(=O)Nc1ccc2c(CN3CCN(S(=O)(=O)c4ccccc4)CC3)cc(=O)oc2c1	NS1 inh 8.9µM | Flu NS1 inh inactive
Cc1ccc(C(=O)CSc2nnc(CNc3nc(-c4ccccc4)cs3)n2C)cc1	NS1 inh 3.2µM | Flu NS1 inh inactive
O=C(c1cccc(F)c1)N1CCc2ccccc2C1	Cycloheximide cs 40, Shiga toxin inh 55, NS1 inh inconclusive | Flu NS1 inh inactive
O=C1OCCN1C(=O)[C@H]1[C@H](c2ccc([N+](=O)[O-])cc2)C(c2cccc(Cl)c2)=NN1c1ccccc1	NS1 inh 22µM | Flu NS1 inh inactive
COC(=O)c1cc(C(=O)OC)cc(N2C(=O)CC(NNC(=O)c3ccc(C)cc3)C2=O)c1 (centres undefined)	NS1 inh 7.08µM | Flu NS1 inh inactive
COc1ccc(N2C(N)=C(C#N)C(c3cccnc3)C3=C2CC(C)(C)CC3=O)cc1 (centres undefined)	NS1 inh inconclusive | Flu NS1 inh inactive
Cc1ccc(-c2csc(Cc3nc(-c4ccc5c(c4)CCC(=O)N5)cs3)n2)cc1	none
COc1ccccc1NC(=O)CSc1nnnn1-c1ccccc1F	none (no result: Shiga toxin inh)
O=C(CSc1n[nH]c(-c2ccccc2)n1)NC1CCCCC1	none
O=C(CSc1nc(O)c(Cc2ccccc2)c(=O)[nH]1)N1CCOCC1	NS1 inh inconclusive | Flu NS1 inh inactive | Flu PR8 replic inactive
O=C(Nc1ccc2ncccc2c1)c1ccccc1Cl	none
COc1ccccc1-n1c(SCC(=O)N2CCOCC2)nc(O)c(Cc2ccccc2)c1=O	NS1 inh inconclusive | Flu NS1 inh inactive
CCc1cc(=O)oc2cc(C)cc(OCC(=O)NC3CCN(Cc4ccccc4)CC3)c12	none
CCCCCCCNC(=O)C1(CC2CC(c3ccc(Cl)cc3)=NO2)CCN(C(=O)CCCCCBr)CC1 (centres undefined)	none
O=C(NNC(=O)c1ccc([N+](=O)[O-])cc1C(=O)O)c1ccncc1	none
COc1ccc(OC)c(S(=O)(=O)n2nnc3ccccc32)c1	NS1 inh inconclusive | Flu NS1 inh inactive
CCOC(=O)COc1c(OC)cc(Cl)cc1C1Nc2ccccc2C(=O)N1c1ccc(F)cc1 (centres undefined)	NS1 inh 13µM | Flu NS1 inh inactive
COc1ccc(N(CC(=O)NCCSC2CCCCC2)S(=O)(=O)c2ccccc2)c(OC)c1	NS1 inh 4µM (no result: Giardia FBPA inh) | Flu NS1 inh inactive
COc1ccccc1-n1c(SCC(=O)N2CCCC2)nc2cccnc21	NS1 inh 2µM | Flu NS1 inh inactive
COc1ccccc1C(=O)Nc1ccnn1C1CCN(C)CC1	none (no result: Giardia FBPA inh)
CO[C@@H]([CH2][Hg])CN1C(=O)c2ccccc2S1(=O)=O.Cn1c(=O)c2nc[nH]c2n(C)c1=O	none (no result: Cycloheximide cs, Shiga toxin inh, Giardia FBPA inh, LmPK inhibitor)
CC(=O)c1ccc(N2CCN(C(=O)c3cc(-c4ccc5c(c4)OCO5)nc4ccccc34)CC2)cc1	Cycloheximide cs 20, Shiga toxin inh 36, NS1 inh 13µM | Flu NS1 inh inactive | Flu PR8 replic inactive
